Sampled rows, rich in hits. Any-hit rate of the full collection: about 12%.
Cycloheximide cs: Cycloheximide Counterscreen for Small Molecule Inhibitors of Shiga Toxin; cell reporter, cycloheximide protein synthesis inhibition counterscreen; max response, %; 300,000 tested, 12% active; AID 2314, 2010; in the data active = max response mostly above about 13%, no sharp cut-off; inactive = mostly below about 14%; also: read at 38.3 µM for the half of the compounds with a filed dose
SARS PLP yeast: qHTS of Yeast-based Assay for SARS-CoV PLP; Potency, µM (series often up to 32.9 µM), most hits filed as activators; S. cerevisiae expressing SARS-CoV PLpro, growth rescue; 330,000 tested, 0.19% active; also: nearly all actives have a fitted effect of over 55% in size
Shiga inhibitor: A qHTS for Small Molecule Inhibitors of Shiga Toxin; Vero cells, Shiga toxin protein synthesis inhibition reporter; inhibition, % at 38.7 µM; 290,000 tested, 9.2% active; AID 2315, 2010; in the data active = inhibition mostly above about 28%, no sharp cut-off; inactive = mostly below about 43%
NS1 inh: qHTS Assay for Inhibitors of Influenza NS1 Protein Function | 270,000 tested, 0.4% active | Potency, µM (highest dose often 46.1 µM); also: actives are rising curves; nearly all actives have a fitted effect of over 50% in size
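OD600 was taken as the measure of yeast growth restored by compound in an NS1-expressing S. cerevisiae strain. Cells had been washed out of glucose medium and diluted 1:100 into galactose -URA medium, pH 6.0.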
Of the large screens only hits and unclear results are named; the others gave an inactive call; ! = repeats disagree. Unless noted, calls follow the shape of the full dose curve.

OC1CCC(Nc2ncnc3sccc23)CC1 (centres undefined)	none
O=C(C1=C(O)C(=O)N(CCN2CCOCC2)C1c1cccnc1)c1cc2ccccc2o1 (centres undefined)	none
COc1ccccc1OCCCn1cc(C(=O)c2ccco2)c2ccccc21	Cycloheximide cs 35, Shiga inhibitor 143
Cc1nnc(SCC(=O)NC(=O)Nc2ccc3c(c2)OCCO3)n1N	Cycloheximide cs 39, Shiga inhibitor 50
Cc1cccc(Nc2ncc3c(n2)CC(c2ccco2)CC3=O)c1 (centres undefined)	Cycloheximide cs 15.1
CC(C)c1ccc(NC(=S)N2CCN(C)CC2)cc1	Cycloheximide cs 36.9, Shiga inhibitor 37.1
O=C(COC(=O)/C=C/c1ccc(F)cc1)NC1CC1	none (no result: Cycloheximide cs, Shiga inhibitor, NS1 inh)
Cc1ccc(-c2noc(CNC(=O)COc3ccccc3C)n2)cc1	none
COc1cccc(-c2csc(NC(=O)Oc3ccccc3)n2)c1	Cycloheximide cs 48, Shiga inhibitor 137
COc1ccc2[nH]c(O)c(N=NC(=O)Cc3cccs3)c2c1	Cycloheximide cs 27, Shiga inhibitor 39
CCc1nnc(NC(=O)c2cc(Cl)ccn2)s1	Cycloheximide cs 41, Shiga inhibitor 77
COc1ccc(C(=O)NC(=S)NCc2cccnc2)cc1Br	none
CN(C)c1ccc(/C=C(/NC(=O)c2ccccc2)C(=O)N/N=C/c2ccc([N+](=O)[O-])c(O)c2)cc1	Cycloheximide cs 52, Shiga inhibitor 47, NS1 inh inconclusive
Cn1c(O)c(N=NC(=O)c2ccco2)c2ccccc21	Cycloheximide cs 44, Shiga inhibitor 145
CCC(C)C(NC(=O)c1ccccc1NC(=O)c1ccc(OC)cc1)C(=O)NCCCn1ccnc1 (centres undefined)	none
Cc1ccc(C(=O)OCC(=O)Nc2ccc(C(N)=O)cc2)s1	none (no result: Cycloheximide cs, Shiga inhibitor, NS1 inh)
Cc1ccc(SCCNC(=O)/C=C/c2cccc([N+](=O)[O-])c2)cc1	none
Cc1cccc(-n2cnc(C(=O)NC3CCCCCC3)c2)n1	Cycloheximide cs 59.7, Shiga inhibitor 75.8
Cc1c(C(=O)N(Cc2ccccc2)C(C)C)oc2ccc(S(=O)(=O)N3CCOCC3)cc12	none
O=C(CNC(=O)c1ccc(F)cc1)N/N=C/c1cccnc1	none
CSc1ncc(Cl)c(C(=O)Nc2ccc(S(=O)(=O)Nc3nccc(C)n3)cc2)n1	Cycloheximide cs 30.9, Shiga inhibitor 69.8
CC(C)(C)c1ccc(C(=O)NCc2ccccc2)cc1	Cycloheximide cs 26, Shiga inhibitor 53
Cc1cc(NC(=O)C2CC(c3ccccc3Cl)=NO2)no1 (centres undefined)	none
COc1ccc(-c2ccc(-c3noc(C(C)C)n3)c(OC)n2)cc1	Cycloheximide cs 40
O=C(NC(=S)N1CCCc2ccccc21)c1ccccc1	Cycloheximide cs 24.7, Shiga inhibitor 68.7
CCCc1nc2ccccc2[nH]1	none
O=C(Nc1ccncc1)Nc1cccc(C(F)(F)F)c1	SARS PLP yeast inconclusive
CCC(=O)Nc1c(C)nn(-c2ccc(C)c(C)c2)c1C	Cycloheximide cs 22, Shiga inhibitor 65
CCC(=NCc1ccco1)c1c(C(F)(F)F)[nH]n(-c2nc3ccccc3s2)c1=O	Cycloheximide cs 45, Shiga inhibitor 52
CC(=O)N1[C@H](Cc2ccccc2)C=C[C@]1(C)C(=O)NCCN1CCOCC1	Cycloheximide cs 11
c1ccc2nc3ccccc3nc2c1	none
Cc1cccc(-n2c(C)cc(C=C(C#N)C#N)c2C)c1	none
O=S(=O)(/N=C(/NC(=S)Nc1ccccc1)c1ccccc1)c1ccc(Cl)cc1	Cycloheximide cs 41, Shiga inhibitor 101
O=[N+]([O-])c1cncc([N+](=O)[O-])c1Nc1cccc(O)c1	none (no result: SARS PLP yeast)
COc1ccc(OC)c(NC(=O)c2cc(-c3cc(C)ccc3O)n[nH]2)c1	none
CCOC(=O)N1N=C(CC)CC1(O)C(F)(F)F (centres undefined)	none
CCc1nnc(NC(=O)CSc2nc3c(cc2C#N)CCCC3)s1	Cycloheximide cs 35, Shiga inhibitor 58
CCC/C(=N/NC(=O)c1cccc(Cl)c1)c1ccccc1	Cycloheximide cs 59, Shiga inhibitor 80
CCOC(=O)c1c(C)oc2c1c1c(c3ccccc32)OCN(CCCC(=O)O)C1	Cycloheximide cs 61.8, Shiga inhibitor 89.4
O=C1c2ccccc2S(=O)(=O)N1Cc1ccccc1[N+](=O)[O-]	none
Cc1ccc(S(=O)(=O)n2c3ccc(Cl)cc3c3nc(C)sc32)cc1	none
CC(=O)Nc1ccc(NC(=O)CSc2nnc(NC(=O)Cc3ccc(F)cc3)s2)cc1	none
Cc1cccc(CSc2ccc(-c3ccco3)nn2)c1	Cycloheximide cs 17
O=c1nccc(N/N=C/c2ccccc2)[nH]1	Cycloheximide cs 37, Shiga inhibitor 37
CCOC(=O)N1CCN(Cc2nc(N)nc(Nc3ccc(OC)cc3)n2)CC1	none
Cc1nc(N)nc(-c2ccccc2O)n1	Cycloheximide cs 24
COc1cccc(NC(=O)COC(=O)COc2ccccc2[N+](=O)[O-])c1	none
COC(=O)Cn1ncc(N(C)Cc2ccccc2)c(Cl)c1=O	Cycloheximide cs 41, Shiga inhibitor 72
CCOc1ccc(NC(=O)CN2CCN(C(=O)C3CCCO3)CC2)cc1 (centres undefined)	none
COc1ccccc1C(=O)Nc1nc2ccc(S(C)(=O)=O)cc2s1	Cycloheximide cs 17.2, Shiga inhibitor active
COc1cccc(C(=O)Nc2ccc(F)cc2F)c1	Cycloheximide cs 39, Shiga inhibitor 59
COc1ccc(N(CC(=O)NC2CCCC2)C(=O)c2ccc(C)s2)cc1OC	none
CSc1ccc(/C=C(\NC(=O)c2ccc(C)cc2)C(=O)Nc2cccc(C)c2)cc1	none
O=C(Cn1cnc([N+](=O)[O-])n1)c1ccccc1	none (no result: SARS PLP yeast)
Cc1ccc(C2CCN(C(=O)Nc3ccc(F)cc3)C2)cc1 (centres undefined)	Cycloheximide cs 19.2, Shiga inhibitor 89.4 (no result: NS1 inh)
O=c1ccnc(S/C=C/c2ccccc2)[nH]1	Cycloheximide cs 35
Cc1onc(-c2ccccc2)c1CNC(=O)Nc1cccc(Cl)c1	none
Cc1cccc(NC(=O)c2cnc3scc(C)n3c2=O)c1	Cycloheximide cs 19, Shiga inhibitor 26
CCN(C[C@H]1N[C@@](CC)(C(=O)OC)[C@H]2C(=O)N(Cc3ccccc3)C(=O)[C@@H]12)S(=O)(=O)c1ccc(OC(F)(F)F)cc1	none (no result: Cycloheximide cs, Shiga inhibitor, NS1 inh)
CCc1ccc(OC(C)C(=O)N(Cc2ccco2)C2CCS(=O)(=O)C2)cc1 (centres undefined)	none
COc1cc(CC(=O)NCCc2ccc(OCc3ccccc3)cc2)c([N+](=O)[O-])cc1OC	Cycloheximide cs 49
C#CCOCCCC(=O)O	none (no result: Cycloheximide cs, SARS PLP yeast, Shiga inhibitor)
O=C(/C=N/O)Nc1ccc2sc3ccccc3c2c1	Cycloheximide cs 54, Shiga inhibitor 71
O=C(O)c1ccc(/C=C2\SC(=S)N(NC(=O)c3ccccc3)C2=O)cc1	none
COc1ccc(C2C=C(Nc3ccccc3)C(=O)N2c2ccccc2)cc1OC (centres undefined)	Cycloheximide cs 37.7, Shiga inhibitor 65.7
O=C(NC1CCCCC1)c1cc(-c2cccc(Cl)c2)on1	Cycloheximide cs 27, Shiga inhibitor 39
O=C(Cc1noc2ccccc12)Nc1ccccn1	Cycloheximide cs 54, Shiga inhibitor 88
CC1CC2(CCCC2)Nc2ccc(F)cc21 (centres undefined)	none
O=c1c(Cc2ccc(Cl)cc2)c(O)ccn1Cc1ccncc1	none
Clc1ccc2nc(CSc3nnc4ccccn34)cn2c1	Cycloheximide cs 38, Shiga inhibitor 92
Cc1ccn(-c2ccc(NC(=O)c3cccs3)cc2)n1	Cycloheximide cs 33, Shiga inhibitor 82
O=C(OCc1ccc(Br)cc1F)c1cc2ccccc2oc1=O	none
Nc1c(C(=O)N2CCCCC2)sc2nc3c(cc12)CCCC3	Cycloheximide cs 49.8, Shiga inhibitor 108.5
Cc1ccc(NC(=S)N(Cc2ccc(Cl)cc2)Cc2ccc(C(=O)O)cc2)cc1Cl	none (no result: NS1 inh)

High-throughput results: PubChem BioAssay, National Center for Advancing Translational Sciences (NCATS)
